This note sets out measurements from PubChem BioAssay (Tox21).

Results filed as inconclusive are left out. Entries that show only a call come without a potency. Values without a mark were called inactive. Calls of active or inactive are those of the source. Calls come from the whole dose curve; as a rule, active = well fitted curve in the direction sought with a large enough effect in the repeat runs; inconclusive = weak or mixed curves; inactive = no such curve, though single readings can be large; an effect the other way counts as inactive or inconclusive.
Potency is the fitted concentration of half-maximal effect.

The nature of the first test: A CellTox Green Cytotoxicity Assay to monitor cytotoxicity in HEK293 cells - 8 hour (AID 1224884). Note: nearly all actives have a fitted effect of over 35% in size. As to conditions: CellTox Green fluorescence; series mostly up to 76.8 µM; cytotoxicity increase: at the top concentration. The essentials: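 HEK293 cells, 600/well, were preincubated 5 hours and then exposed to compounds at 37 C for up to 40 hours. A cell-impermeant cyanine dye staining dead-cell DNA was read by fluorescence at 0, 8, 16, 24, 32 and 40 h time points.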
Consider `CCC(C)OC(=O)c1ccc(O)cc1` (configuration not stated), for which the Potency entry was “inactive”. Turning to `C/C=C/C(=O)O`, the Potency result is “inactive”. On to `Cn1cnc([N+](=O)[O-])c1Sc1ncnc2nc[nH]c12`, for which the “cytotoxicity increase” value was -2.94% [at 35.3 µM].

For the molecule `Cc1cccc(N(C)C(=S)Oc2ccc3ccccc3c2)c1`, the Potency entry was “inactive”. In the case of `O=C=Nc1ccc(Cc2ccc(N=C=O)cc2)cc1`, the Potency entry is “inactive”. As for `O=CCc1ccccc1`, the Potency result is “inactive”. Still for that read-out and setting: for `CC(C(=O)O)c1cccc(C(=O)c2ccccc2)c1` (configuration not stated) the value was “inactive”; for `CC(=O)C1(C)CC2=C(CCCC2(C)C)CC1C` (configuration not stated), “inactive”; for `c1cc(N(CC2CO2)CC2CO2)ccc1OCC1CO1` (configuration not stated), “inactive”. `Nc1ccccc1N`: the Potency was 50.1 µM (active). Take `CCOCCOCCO`: the Potency result is “inactive”. In the case of `CN(C)C(=N)N=C(N)N`, the “cytotoxicity increase” value was -2.39% [at 35.3 µM]. Consider `COC(C)COC(C)COC(C)CO` (configuration not stated), for which the Potency result was “inactive”. Turning to `O=C1c2cccc(O)c2C(=O)c2c(O)cccc21`, the Potency entry was “inactive”. On the same count and under the same terms, for `O=C(O)c1ccccc1Nc1cccc(C(F)(F)F)c1` the value was “inactive”; for `Cc1ccc2c(n1)Oc1ccc(C(C)C(=O)OCC(=O)N(C)C)cc1C2` (configuration not stated), “inactive”; for `O=C(Nc1ccc(Cl)cc1)Nc1ccc(Cl)c(Cl)c1`, “inactive”.

For the molecule `C#C[C@]1(O)CC[C@H]2[C@@H]3CCc4cc(OC)ccc4[C@H]3CC[C@@]21C`, the Potency entry was “inactive”.

On to `O=C(c1ccccc1)c1ccccc1O`, for which the Potency result was “inactive”. Still for that read-out and setting: for `C#C[C@]1(O)CC[C@H]2[C@@H]3CCC4=Cc5oncc5C[C@]4(C)[C@H]3CC[C@@]21C` the value was “inactive”. Take `CCCCc1oc2ccccc2c1C(=O)c1cc(I)c(OCCN(CC)CC)c(I)c1`: the “cytotoxicity increase” value is 7.65% [at 35.3 µM].

Consider `CCCCC(CC)COC(=O)c1ccc(N(C)C)cc1` (configuration not stated), for which the Potency entry was “inactive”. Regarding `C=CC(C)(CCC=C(C)C)OC(C)=O` (configuration not stated), the Potency result was “inactive”. As for `COc1ccccc1/C=C/C=O`, the Potency entry is “inactive”. Regarding `CC(=O)c1ccccn1`, the Potency entry is “inactive”. On the same count and under the same terms, for `CC(=O)Oc1ccccc1C(=O)Nc1ncc([N+](=O)[O-])s1` the value was “inactive”. On the same count and under the same terms, for `CC(C)Oc1ccc2c(=O)c(-c3ccccc3)coc2c1` the value was “inactive”; for `Oc1ccc(O)cc1`, “inactive”; for `OC[C@H]1O[C@@H]2O[C@H]3[C@H](O)[C@@H](O)[C@@H](O[C@H]4[C@H](O)[C@@H](O)[C@@H](O[C@H]5[C@H](O)[C@@H](O)[C@@H](O[C@H]6[C@H](O)[C@@H](O)[C@@H](O[C@H]7[C@H](O)[C@@H](O)[C@@H](O[C@H]8[C@H](O)[C@@H](O)[C@@H](O[C@H]1[C@H](O)[C@H]2O)O[C@@H]8CO)O[C@@H]7CO)O[C@@H]6CO)O[C@@H]5CO)O[C@@H]4CO)O[C@@H]3CO`, “inactive”.

Take `CN(C)CCC=C1c2ccccc2CCc2ccccc21`: the Potency entry is “inactive”. Same read-out and setting: for `O=C(Nc1ccc([N+](=O)[O-])cc1Cl)c1cc(Cl)ccc1O` the value was “inactive”. `Brc1cc(Oc2cc(Br)c(Br)c(Br)c2Br)c(Br)c(Br)c1Br`: the Potency result was “inactive”. With `CCC(C)c1ccccc1O` (configuration not stated), the Potency result is “inactive”. Still for that read-out and setting: for `S=C(NC1CCCCC1)NC1CCCCC1` the value was “inactive”; for `CCCCOCCOCCO`, “inactive”.

On to `O=C(COc1ccc(Cl)cc1)N1CCN(Cc2ccc3c(c2)OCO3)CC1`, for which the Potency result was “inactive”. Take `O=C(c1ccc(OCCN2CCCCC2)cc1)c1c(-c2ccc(O)cc2)sc2cc(O)ccc12`: the Potency entry was “inactive”.

As to `CC(C)OC(=O)C(C)(C)Oc1ccc(C(=O)c2ccc(Cl)cc2)cc1`, the Potency result was “inactive”. As to `O=C(/C=C/C=C/c1ccc2c(c1)OCO2)N1CCCCC1`, the Potency entry was “inactive”.

The next test is described as follows: qHTS RealTime-Glo MT Cell Viability Assay in HepG2 cells - 16 hour (AID 1224885). Note: nearly all actives have a fitted effect of over 50% in size. The following applies: RealTime-Glo luminescence; series mostly up to 76.8 µM; activity change, negative = cytotoxic: at the top concentration. In short, it runs like this: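 qHTS, HepG2, 600 cells/well, RealTime-Glo (NanoLuc + prosubstrate) added with cells; 5 h preincubation; DMSO compound addition; 37 C; luminescence at 0/8/16/24/32/40 h.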
A general note: qHTS replaces the single test concentration by a dilution series.
For the molecule `CCC(C)OC(=O)c1ccc(O)cc1` (configuration not stated), the Potency entry is “inactive”. As for `C/C=C/C(=O)O`, the Potency result is “inactive”. On to `Cn1cnc([N+](=O)[O-])c1Sc1ncnc2nc[nH]c12`, for which the Potency entry was “inactive”. `Cc1cccc(N(C)C(=S)Oc2ccc3ccccc3c2)c1`: the Potency entry was “inactive”. For `O=C=Nc1ccc(Cc2ccc(N=C=O)cc2)cc1`, the Potency entry was “inactive”. In the case of `O=CCc1ccccc1`, the Potency result was “inactive”. On the same count and under the same terms, for `CC(C(=O)O)c1cccc(C(=O)c2ccccc2)c1` (configuration not stated) the value was “inactive”; for `CC(=O)C1(C)CC2=C(CCCC2(C)C)CC1C` (configuration not stated), “inactive”; for `c1cc(N(CC2CO2)CC2CO2)ccc1OCC1CO1` (configuration not stated), “inactive”. As to `Nc1ccccc1N`, the Potency result was “inactive”.

For the molecule `CCOCCOCCO`, the Potency entry is “inactive”. The same measure, in the same setting: for `CN(C)C(=N)N=C(N)N` the value was “inactive”.

As for `COC(C)COC(C)COC(C)CO` (configuration not stated), the Potency entry is “inactive”. Same read-out and setting: for `O=C1c2cccc(O)c2C(=O)c2c(O)cccc21` the value was “inactive”; for `O=C(O)c1ccccc1Nc1cccc(C(F)(F)F)c1`, “inactive”. Same read-out and setting: for `Cc1ccc2c(n1)Oc1ccc(C(C)C(=O)OCC(=O)N(C)C)cc1C2` (configuration not stated) the value was “inactive”; for `O=C(Nc1ccc(Cl)cc1)Nc1ccc(Cl)c(Cl)c1`, “inactive”. On the same count and under the same terms, for `C#C[C@]1(O)CC[C@H]2[C@@H]3CCc4cc(OC)ccc4[C@H]3CC[C@@]21C` the value was “inactive”.

Turning to `O=C(c1ccccc1)c1ccccc1O`, the Potency entry was “inactive”. Still for that read-out and setting: for `CCCCc1oc2ccccc2c1C(=O)c1cc(I)c(OCCN(CC)CC)c(I)c1` the value was 39.2 µM (active); for `CCCCC(CC)COC(=O)c1ccc(N(C)C)cc1` (configuration not stated), “inactive”; for `C=CC(C)(CCC=C(C)C)OC(C)=O` (configuration not stated), “inactive”. Consider `COc1ccccc1/C=C/C=O`, for which the Potency result was “inactive”. For the molecule `CC(=O)c1ccccn1`, the Potency entry was “inactive”.

`CC(=O)Oc1ccccc1C(=O)Nc1ncc([N+](=O)[O-])s1`: the Potency result is “inactive”. Still for that read-out and setting: for `CC(C)Oc1ccc2c(=O)c(-c3ccccc3)coc2c1` the value was “inactive”.

Consider `Oc1ccc(O)cc1`, for which the Potency result is “inactive”.

Regarding `OC[C@H]1O[C@@H]2O[C@H]3[C@H](O)[C@@H](O)[C@@H](O[C@H]4[C@H](O)[C@@H](O)[C@@H](O[C@H]5[C@H](O)[C@@H](O)[C@@H](O[C@H]6[C@H](O)[C@@H](O)[C@@H](O[C@H]7[C@H](O)[C@@H](O)[C@@H](O[C@H]8[C@H](O)[C@@H](O)[C@@H](O[C@H]1[C@H](O)[C@H]2O)O[C@@H]8CO)O[C@@H]7CO)O[C@@H]6CO)O[C@@H]5CO)O[C@@H]4CO)O[C@@H]3CO`, the Potency result is “inactive”. The same measure, in the same setting: for `CN(C)CCC=C1c2ccccc2CCc2ccccc21` the value was “inactive”.

With `O=C(Nc1ccc([N+](=O)[O-])cc1Cl)c1cc(Cl)ccc1O`, the Potency entry was “inactive”.

Take `Brc1cc(Oc2cc(Br)c(Br)c(Br)c2Br)c(Br)c(Br)c1Br`: the “activity change, negative = cytotoxic” value was -13%. Regarding `CCC(C)c1ccccc1O` (configuration not stated), the Potency result was “inactive”.

On to `S=C(NC1CCCCC1)NC1CCCCC1`, for which the Potency entry was “inactive”. Still for that read-out and setting: for `CCCCOCCOCCO` the value was “inactive”.

As to `O=C(COc1ccc(Cl)cc1)N1CCN(Cc2ccc3c(c2)OCO3)CC1`, the Potency result is “inactive”. For `O=C(c1ccc(OCCN2CCCCC2)cc1)c1c(-c2ccc(O)cc2)sc2cc(O)ccc12`, the “activity change, negative = cytotoxic” value is -7.62% [at 35.3 µM]. Consider `CC(C)OC(=O)C(C)(C)Oc1ccc(C(=O)c2ccc(Cl)cc2)cc1`, for which the Potency result was “inactive”. On the same count and under the same terms, for `O=C(/C=C/C=C/c1ccc2c(c1)OCO2)N1CCCCC1` the value was “inactive”.
